Screening data (PubChem BioAssay)
C diff HTS = blocks growth of Clostridium difficile. Clostridium difficile clinical isolate growth, OD600, 24 h; active compounds read low. growth activity, negative = inhibition, % at 16 µg/mL (by protocol). actives 0.25% (n = 86,000). AID 1259249;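 active means mean growth activity at or below -80% and every replicate also at or below -80%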
T cruzi growth = blocks T. cruzi growth in NIH3T3 culture; actives 5.9% (n = 77,000); T. cruzi beta-gal in NIH3T3, GalScreen luminescence, 90 h; inhibition, % at 8.34 µM;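 active means mean inhibition above about 93%, with at least 55% of replicates each passing it, limit read from the data, passing the limit was not always enough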
Pf Dd2 inh = blocks growth of Plasmodium falciparum Dd2 parasites; P. falciparum Dd2 growth, SYBR Green, 72 h; active compounds read low; activity change, % at 10 µM; actives 2.3% (n = 94,000); in the data active means activity change below about -80%
Hits are given with their value. A selection: hits, their analogues and other compounds. The true share with any hit is near 6.8%.

Screening COc1cccc(-c2ccc([C@H]3[C@@H](CO)N4CCCCN(S(=O)(=O)c5cccs5)C[C@H]34)cc2)c1 returned C diff HTS inactive, T cruzi growth inactive and Pf Dd2 inh inactive.
Screening C[C@@H]1CCCCO[C@@H](CN(C)S(=O)(=O)c2ccc(F)cc2)[C@H](C)CN([C@H](C)CO)C(=O)c2cc(NS(=O)(=O)c3cccs3)ccc2O1 returned C diff HTS inactive, T cruzi growth inactive and Pf Dd2 inh inactive.
Screening C[C@@H]1CN([C@H](C)CO)C(=O)c2cccc(NC(=O)Nc3ccc4c(c3)OCO4)c2O[C@@H]1CN(C)Cc1ccc(C(=O)Nc2ccccc2N)cc1 returned T cruzi growth inactive and Pf Dd2 inh -91.
Screening C[C@H](CO)N1C[C@H](C)[C@H](CN(C)S(=O)(=O)c2cccs2)Oc2c(NC(=O)Nc3ccccc3)cccc2C1=O returned C diff HTS inactive, T cruzi growth inactive and Pf Dd2 inh inactive.
Screening C[C@@H]1CN([C@@H](C)CO)C(=O)c2cc(NC(=O)c3ccccc3)ccc2O[C@@H](C)CCCCO[C@@H]1CN(C)Cc1ccccc1 returned C diff HTS inactive, T cruzi growth inactive and Pf Dd2 inh inactive.
COc1ccc(S(=O)(=O)Nc2ccc3c(c2)C(=O)N([C@@H](C)CO)C[C@H](C)[C@@H](CN(C)C(=O)C2CCCCC2)OCCCC[C@@H](C)O3)cc1 was read as C diff HTS inactive, T cruzi growth inactive and Pf Dd2 inh -92.
CO[C@H]1CN(C)C(=O)c2ccc(NC(C)=O)cc2OC[C@H](C)N(CCC(F)(F)F)C[C@@H]1C was read as C diff HTS inactive and Pf Dd2 inh inactive.
Screening O=S(=O)(c1cccs1)N1CCCCN2[C@H](CO)[C@H](c3ccc(C4=CCCC4)cc3)[C@H]2C1 returned C diff HTS inactive, T cruzi growth inactive and Pf Dd2 inh inactive.
COc1ccc(C#Cc2ccc3c(c2)[C@H]2[C@H](CCN2C(=O)C2CCCC2)[C@@H](CO)N3)cc1 was read as C diff HTS inactive and Pf Dd2 inh -95.
`COc1cccc(-c2ccc3c(c2)[C@H]2[C@H](CCN2S(=O)(=O)c2cn(C)cn2)[C@H](CO)N3)c1` gave C diff HTS inactive, T cruzi growth inactive and Pf Dd2 inh inactive.
For C[C@@H]1CN([C@H](C)CO)C(=O)c2cc(NC(=O)c3ccncc3)ccc2O[C@H]1CN(C)Cc1ccc(C(=O)O)cc1 the results were C diff HTS inactive, T cruzi growth inactive and Pf Dd2 inh inactive.
For CC(C)CC#Cc1cnc2c(c1)C(=O)N([C@H](C)CO)C[C@@H](C)[C@@H](CN(C)S(C)(=O)=O)O2 the results were C diff HTS inactive, T cruzi growth inactive and Pf Dd2 inh inactive.
For Cc1noc(C)c1NC(=O)NCC[C@@H]1CC[C@H](NC(=O)c2ccncc2)[C@@H](CO)O1 the results were C diff HTS inactive, T cruzi growth inactive and Pf Dd2 inh inactive.
`O=C(C[C@H]1CC[C@@H](NC(=O)Nc2cc(F)ccc2F)[C@@H](CO)O1)Nc1ccc(-c2ccccc2)cc1` gave T cruzi growth inactive and Pf Dd2 inh inactive.
C[C@@H]1CN([C@@H](C)CO)C(=O)c2cc(NC(=O)Nc3ccc(F)cc3)ccc2O[C@@H]1CN(C)Cc1ccc(C(=O)Nc2ccccc2N)cc1 was read as C diff HTS inactive and Pf Dd2 inh -83.6.
`C[C@@H]1CN([C@@H](C)CO)C(=O)c2cc(NS(=O)(=O)c3cccs3)ccc2O[C@@H](C)CCCCO[C@@H]1CN(C)S(=O)(=O)c1ccc(F)cc1` gave C diff HTS inactive, T cruzi growth inactive and Pf Dd2 inh -83.
`CCCNC(=O)N1[C@H](C#N)[C@@H](c2ccccc2)[C@@H]1CO` gave C diff HTS inactive, T cruzi growth inactive and Pf Dd2 inh inactive.
`COc1ccc(-c2ccc([C@H]3[C@@H](CO)N4CCCCN(C(=O)NC(C)C)C[C@@H]34)cc2)cc1` gave C diff HTS inactive, T cruzi growth inactive and Pf Dd2 inh inactive.
Screening O=C(NC1CCC1)[C@H]1[C@H](CO)[C@H]2Cn3c(ccc(-c4cncnc4)c3=O)[C@@H]1N2CCc1ccccc1 returned C diff HTS inactive, T cruzi growth inactive and Pf Dd2 inh inactive.
COc1ccccc1S(=O)(=O)N(C)C[C@@H]1OCc2ccccc2-c2c(n(C)c3ccccc23)C(=O)N([C@H](C)CO)C[C@@H]1C was read as C diff HTS inactive, T cruzi growth inactive and Pf Dd2 inh -94.
Screening C[C@@H]1CN([C@@H](C)CO)C(=O)c2cc(C3=CCCCC3)cnc2O[C@H]1CN(C)C(=O)c1cccc(F)c1 returned C diff HTS inactive, T cruzi growth inactive and Pf Dd2 inh inactive.
CCC(=O)N1CC2(C1)CN(Cc1ccc(Cl)cc1)[C@@H](CO)c1[nH]c3cc(OC)ccc3c12 was read as C diff HTS inactive and Pf Dd2 inh -90.
`C[C@@H]1CCCCO[C@@H](CN(C)C(=O)Nc2ccc(F)cc2)[C@@H](C)CN([C@@H](C)CO)C(=O)c2cc(NC(=O)C3CCCCC3)ccc2O1` gave C diff HTS inactive, T cruzi growth inactive and Pf Dd2 inh -85.8.
For O=C(C[C@H]1CC[C@@H]2[C@H](COC[C@H](O)CN2Cc2nccs2)O1)NCc1ccc(Cl)cc1 the results were T cruzi growth inactive and Pf Dd2 inh inactive.
Screening COCC(=O)N(C)C[C@@H]1Oc2ncc(Br)cc2C(=O)N([C@H](C)CO)C[C@H]1C returned C diff HTS inactive and Pf Dd2 inh inactive.
`O=C(C[C@H]1CC[C@@H]2[C@H](COC[C@@H](O)CN2C(=O)Nc2ccc(F)cc2)O1)NCc1ccncn1` gave T cruzi growth inactive and Pf Dd2 inh inactive.
`O=C(c1ccncc1)N1CC(=O)N2[C@@H](CO)[C@H](c3ccc(/C=C/c4ccccc4)cc3)[C@@H]2C1` gave C diff HTS inactive and Pf Dd2 inh inactive.
`COc1ccc(S(=O)(=O)N2CC[C@@H]3[C@H]2c2cc(-c4ccc(C#N)cc4)ccc2N[C@@H]3CO)cc1` gave C diff HTS inactive, T cruzi growth inactive and Pf Dd2 inh -91.
COc1ccccc1C#Cc1ccc2c(c1)O[C@H](CN(C)Cc1cccnc1)[C@H](C)CN([C@@H](C)CO)S2(=O)=O was read as C diff HTS inactive and Pf Dd2 inh inactive.
For COc1cccc(-c2ccc3c(c2)[C@@H]2[C@@H](CCN2S(=O)(=O)c2cn(C)cn2)[C@H](CO)N3)c1 the results were C diff HTS inactive, T cruzi growth inactive and Pf Dd2 inh -82.
`C[C@@H](O)C#Cc1ccc([C@H]2[C@H](CO)N3CCCCN(S(=O)(=O)Cc4ccccc4)C[C@@H]23)cc1` gave C diff HTS inactive, T cruzi growth inactive and Pf Dd2 inh inactive.
C[C@H](CO)N1C[C@H](C)[C@@H](CN(C)Cc2ccccc2)Oc2ccc(NC(=O)Cc3cn(C)c4ccccc34)cc2CC1=O was read as C diff HTS inactive, T cruzi growth inactive and Pf Dd2 inh -82.
Screening C[C@@H]1CN([C@@H](C)CO)C(=O)c2cc(-c3cccnc3)cnc2O[C@H]1CN(C)C(=O)Nc1ccc2c(c1)OCO2 returned C diff HTS inactive, T cruzi growth inactive and Pf Dd2 inh inactive.
